# ST2 IL33 inh: inhibitors of human ST2 (IL1RL1) binding to IL-33, primary screen, biochemical, AlphaLISA; Interleukin-1 receptor-like 1 (Homo sapiens), Q01638; AlphaLISA ST2-Fc/biotin-IL-33 interaction, 1 h; inhibition, % for hits at 17 µM; 78,000 tested, 2.3% active; in the data active = inhibition above about 30%
# Target sequence (Q01638 whole entry, looked up): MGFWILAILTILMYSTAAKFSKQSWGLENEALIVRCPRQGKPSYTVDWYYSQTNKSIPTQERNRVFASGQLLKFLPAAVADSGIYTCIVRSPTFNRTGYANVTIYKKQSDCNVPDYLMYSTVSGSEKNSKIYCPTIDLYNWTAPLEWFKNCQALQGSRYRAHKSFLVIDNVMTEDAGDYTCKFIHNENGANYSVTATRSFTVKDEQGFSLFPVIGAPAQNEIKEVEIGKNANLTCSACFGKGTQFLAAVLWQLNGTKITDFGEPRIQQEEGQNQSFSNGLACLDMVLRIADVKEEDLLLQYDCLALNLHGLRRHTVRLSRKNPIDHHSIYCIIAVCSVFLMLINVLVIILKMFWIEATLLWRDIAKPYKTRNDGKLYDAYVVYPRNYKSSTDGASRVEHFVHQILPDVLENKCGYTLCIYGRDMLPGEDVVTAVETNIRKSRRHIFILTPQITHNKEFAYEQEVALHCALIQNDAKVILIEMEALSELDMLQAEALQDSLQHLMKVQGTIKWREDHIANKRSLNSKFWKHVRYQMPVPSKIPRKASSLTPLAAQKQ
# * = called active by the depositor; i = inactive; ! = not confirmed by another sample. The full list was thinned out, with hits kept by preference.
SMILES,ST2 IL33 inh
CCCCc1cc(C[C@H]2CNCC[C@H]2CC(=O)N2CCN(C(C)=O)CC2)no1,43%*
CC(C)(C)n1cnc2cc(NCc3ccc(Cl)cc3Cl)ccc21,i
COc1ccccc1-c1nc2sc3c(c2c(=O)[nH]1)CCCC3,i
CCc1ccc(S(=O)(=O)N=C2C=C(Nc3cccc(C(=O)O)c3)C(=O)c3ccccc32)cc1,52%*
COc1ccc(C(=O)NC[C@H]2O[C@@H](CO)[C@@H](O)[C@H]2N2CCN(c3ccc(F)cc3)CC2)cc1,i
O=S(=O)(NC1CCCCCCC1)c1cccc2nsnc12,i
CCOC(=O)c1cc(C(=O)OCC)c(N)s1,i
CCc1ccc(C(=O)c2c[nH]c3ccc(CC)cc3c2=O)cc1,i
O=C(CS(=O)(=O)c1cccc2nsnc12)Nc1ccccc1Br,i
CCc1ncc(-c2nccn2CC(OC)c2cccs2)cn1 (stereo not drawn),i
CCc1ccccc1NS(=O)(=O)c1ccc2[nH]c(=O)sc2c1,i
CCOc1ccc(C(=O)Nc2ccc3oc(-c4ccncc4)nc3c2)cc1[N+](=O)[O-],i
N#CCOc1ccc(C2Nc3ccccc3S(=O)(=O)N2Cc2ccccc2)cc1 (stereo not drawn),i
Cc1ccc(C2(O)CCN(C(=O)c3cc4nc(C)cc(C)n4n3)CC2)nc1,i
COc1cccc(NC(=O)CSc2nnc(Cc3ccccc3)n2C)c1,40%*
Cc1ccccc1C1=N/C(=C\C=C\c2ccccc2)C(=O)O1,42%*
COc1ccccc1NCc1cccs1,32%*
Cc1ccc2c(C)c(C(=O)NCCSc3nncn3C)oc2c1C,i
Cc1ccc2nc(-c3ccccn3)c(Nc3ccc4c(c3)OCO4)n2c1,32%*
COc1ccc(C)cc1NC(=O)c1cncc(Br)c1,i
COc1cc(/C=C2/SC(=Nc3ccccc3)NC2=O)cc(Cl)c1O,42%*
Fc1cc(Br)ccc1-n1ncnc1-c1ccc2c(c1)OCO2,i
CC(C)NC(=O)C1CCC(Cn2c(=O)c3sccc3n(CC(=O)N3CCCCC3C)c2=O)CC1 (stereo not drawn),i
CCSc1nc2c(c(=O)[nH]1)C(c1ccccc1)C1=C(CCCC1=O)N2 (stereo not drawn),i
O=C(CN1C(=O)/C(=C\c2cccc(Cl)c2)Sc2ccccc21)N1CCCCC1,33%*
SMILES,ST2 IL33 inh
O=C(Nc1ccccc1)Nc1ccc(F)cc1,i
O=C(O)C1C2C=CC(O2)C1C(=O)Nc1ccc2c(c1)OCO2 (stereo not drawn),31%*
CCc1nc(CN2CCc3onc(-c4cccc5ccccc45)c3C2)c(C)[nH]1,i
CSc1ccc(C(=O)N2CCc3c(cnc(C)c3CNC(=O)/C=C/c3ccccc3)C2)cc1,i
Cc1nnc(-c2ccccc2-c2cccc(CN3CCOCC3)c2)o1,i
CC1(C)CC(=O)C2=C(C1)Nc1nc(SCc3ccccc3)[nH]c(=O)c1C2c1cccc(O)c1 (stereo not drawn),i
Nc1c(C(=O)Nc2ccc(Cl)cc2)sc2nc3c(cc12)CCCC3,i
CCn1cc(C(=O)N2CCCC(C)C2)c2cc(OC)c(OC)cc2c1=O (stereo not drawn),i
O=C(c1cnc(N2CCN(c3ccccn3)CC2)c2ccccc12)N1CCN(c2ccccn2)CC1,i
CCSc1nc2c(sc3ccccc32)c(=O)n1CC1CCCO1 (stereo not drawn),i
COc1ccc(C2CC(c3c(F)cccc3Cl)n3nc(N)nc3N2)cc1 (stereo not drawn),i
CCC(C)NC(=O)c1ccc(NC(=O)Cn2c(=O)oc3ccccc32)cc1 (stereo not drawn),i
CCC(C)NC(=O)CSc1nc2nc(C)c(Cc3ccccc3Cl)c(C)n2n1 (stereo not drawn),i
CC1CCc2cc(F)ccc2N1C(=O)CCS(=O)(=O)c1cccc2nonc12 (stereo not drawn),i
COc1ccc(N(C(=O)CCC2CCCC2)C2C=CS(=O)(=O)C2)c(OC)c1 (stereo not drawn),i
Cc1ccc(SCc2cc(=O)[nH]c(SCC(=O)Nc3cccc(C(F)(F)F)c3)n2)cc1,i
CCc1nc(CN2CCC(CNC(=O)C3CCCCC3)C2)c(C)[nH]1 (stereo not drawn),i
Cc1ccc(CN(C)C(=O)CC2C(=O)NCCN2Cc2ccc(-c3ccccc3)cc2)o1 (stereo not drawn),i
COc1ccccc1-c1ccnc(-n2ncc(C(=O)NCc3cccc(F)c3)c2C2CC2)n1,i
COC(=O)C1CCN(C(=O)CC[C@H]2CNC(=O)[C@@H]3[C@@H](CCN3CC(C)(C)C)N2C)CC1,i
CCOC(=O)c1oc2ccccc2c1NC(=O)COc1ccc(OC)cc1,i
Cc1ccc(-n2nc3c(c2NC(=O)c2ccc(F)cc2)CSC3)c(C)c1,i
COc1ccc(Br)cc1C1NC(=O)NC(C)=C1C(=O)OC(C)C (stereo not drawn),i
CCOc1ccccc1NS(=O)(=O)c1ccc2[nH]c(=O)sc2c1,i
O=C(c1cccc(N2CCNC2=O)c1)N1CCCC(CCc2ccc(F)cc2)C1 (stereo not drawn),i
SMILES,ST2 IL33 inh
CN(CCCNC(=O)Cn1nc(-c2ccccc2)ccc1=O)Cc1ccccc1,i
O=C1NC[C@@H](CCC(=O)N2CCN(c3ccccn3)CC2)N2C[C@@H](NCc3ccc(F)cc3)C[C@@H]12,i
CCN(CC)C(=O)Cn1cc(/C=C2\C(=O)NC(=O)N(CC)C2=O)c2ccccc21,i
CC(C)C(NS(=O)(=O)c1cccs1)C(=O)N1CCN(c2cccc(Cl)c2)CC1 (stereo not drawn),i
Cc1ccc(-c2csc(/C(C#N)=C/c3ccc(Br)o3)n2)c(C)c1,60%*
O=C(NO)c1sc2ccccc2c1Cl,i
COc1ccc2cc3cc(C(=O)NCC4(c5ccccc5)CCCC4)oc3nc2c1,i
Cc1cc2ccccc2n1CCNS(C)(=O)=O,i
O=C(Nc1ccc(Cl)cc1)Nc1cccc(Cl)c1,i
Cc1ccc(N2CN=c3s/c(=C\c4cccnc4)c(=O)n3C2)cc1,30%*
CCCCN(Cc1ccccc1)S(=O)(=O)c1ccc2c(c1)CC(C)N2C(C)=O (stereo not drawn),i
Oc1c(C=NCc2ccc(F)cc2)[nH]c2ccc(Br)c(Cl)c12,39%*
Cc1cccc(C2=N/C(=C\c3cccc(C(F)(F)F)c3)C(=O)O2)c1,32%*
CCCn1cnc2cc(NCc3cccs3)ccc21,i
CCC(c1ccccc1)c1nc(-c2ccncc2)no1 (stereo not drawn),i
CCn1cc(S(=O)(=O)CC(=O)NC2CCCCC2)c2ccccc21,i
Cn1cc(C(=O)NCCCN2CCN(c3ccccc3F)CC2)c2c3ccccc3n(C)c2c1=O,i
COc1ccc(NC(=O)c2noc3c2CC(C(C)(C)C)CC3)cc1 (stereo not drawn),i
CCOc1ccc(N=C/C(=C/Nc2ccc(OCC)cc2)c2ccccc2)cc1,36%*
O=S(=O)(Cc1noc([C@@H]2C[C@@H](O)CN2CC2CC2)n1)c1ccc(F)cc1,i
CCCN(C(=O)C1CCCN1S(=O)(=O)c1cccc2nsnc12)c1ccc(C(C)C)cc1 (stereo not drawn),i
Nc1ccc(Oc2ccc(-c3nc(N)nc(N)n3)cc2)cc1,i
COc1ccccc1C(CC(=O)O)c1ccc2c(c1)OCO2 (stereo not drawn),i
COc1cccc2cc(C(=O)NC(C)=O)c(=Nc3cccc(F)c3)oc12,i
CC(C)c1ccc(NC(=O)c2cnc3n(c2=O)CCS3)cc1,i
